Assay results reported in PubChem BioAssay AID782 (Emory University Molecular Libraries Screening Center, 2007).
The campaign covered roughly 220,000 compounds. About 800 (0.36%) were called active. Many of the other results were omitted from the sample, so actives are more common in it than they were. Values without a mark were called inactive.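 The calls were made as follows: active = inhibition above about 30% (limit read from the data); inactive = the rest.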

The compounds below were run against Eukaryotic translation initiation factor 4E (Mus musculus) + Eukaryotic translation initiation factor 4 gamma 1 (Homo sapiens) (UniProt P63073+Q04637) (assay: blockers of eIF4G binding by eIF4E – biochemical, uHTS, TR-FRET, eIF4GI fragment, primary screen (AID 782;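 also: 0% = full FRET control wells and 100% = background wells lacking eIF4GI fragment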)). Settings: TR-FRET eIF4E-eIF4GI(517-606) binding, 2 h; at 21.7 µM; stronger effect = higher value.
Chain of Eukaryotic translation initiation factor 4E (Mus musculus) + Eukaryotic translation initiation factor 4 gamma 1 (Homo sapiens) (P63073 whole entry, looked up, the tested form may be a part): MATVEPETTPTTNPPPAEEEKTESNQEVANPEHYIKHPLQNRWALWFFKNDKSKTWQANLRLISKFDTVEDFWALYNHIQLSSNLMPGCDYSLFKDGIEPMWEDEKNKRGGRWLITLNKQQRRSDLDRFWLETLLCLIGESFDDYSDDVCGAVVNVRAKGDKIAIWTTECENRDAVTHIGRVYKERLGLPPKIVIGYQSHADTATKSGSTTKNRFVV
Chain of Eukaryotic translation initiation factor 4E (Mus musculus) + Eukaryotic translation initiation factor 4 gamma 1 (Homo sapiens) (Q04637 whole entry, looked up, the tested form may be a part): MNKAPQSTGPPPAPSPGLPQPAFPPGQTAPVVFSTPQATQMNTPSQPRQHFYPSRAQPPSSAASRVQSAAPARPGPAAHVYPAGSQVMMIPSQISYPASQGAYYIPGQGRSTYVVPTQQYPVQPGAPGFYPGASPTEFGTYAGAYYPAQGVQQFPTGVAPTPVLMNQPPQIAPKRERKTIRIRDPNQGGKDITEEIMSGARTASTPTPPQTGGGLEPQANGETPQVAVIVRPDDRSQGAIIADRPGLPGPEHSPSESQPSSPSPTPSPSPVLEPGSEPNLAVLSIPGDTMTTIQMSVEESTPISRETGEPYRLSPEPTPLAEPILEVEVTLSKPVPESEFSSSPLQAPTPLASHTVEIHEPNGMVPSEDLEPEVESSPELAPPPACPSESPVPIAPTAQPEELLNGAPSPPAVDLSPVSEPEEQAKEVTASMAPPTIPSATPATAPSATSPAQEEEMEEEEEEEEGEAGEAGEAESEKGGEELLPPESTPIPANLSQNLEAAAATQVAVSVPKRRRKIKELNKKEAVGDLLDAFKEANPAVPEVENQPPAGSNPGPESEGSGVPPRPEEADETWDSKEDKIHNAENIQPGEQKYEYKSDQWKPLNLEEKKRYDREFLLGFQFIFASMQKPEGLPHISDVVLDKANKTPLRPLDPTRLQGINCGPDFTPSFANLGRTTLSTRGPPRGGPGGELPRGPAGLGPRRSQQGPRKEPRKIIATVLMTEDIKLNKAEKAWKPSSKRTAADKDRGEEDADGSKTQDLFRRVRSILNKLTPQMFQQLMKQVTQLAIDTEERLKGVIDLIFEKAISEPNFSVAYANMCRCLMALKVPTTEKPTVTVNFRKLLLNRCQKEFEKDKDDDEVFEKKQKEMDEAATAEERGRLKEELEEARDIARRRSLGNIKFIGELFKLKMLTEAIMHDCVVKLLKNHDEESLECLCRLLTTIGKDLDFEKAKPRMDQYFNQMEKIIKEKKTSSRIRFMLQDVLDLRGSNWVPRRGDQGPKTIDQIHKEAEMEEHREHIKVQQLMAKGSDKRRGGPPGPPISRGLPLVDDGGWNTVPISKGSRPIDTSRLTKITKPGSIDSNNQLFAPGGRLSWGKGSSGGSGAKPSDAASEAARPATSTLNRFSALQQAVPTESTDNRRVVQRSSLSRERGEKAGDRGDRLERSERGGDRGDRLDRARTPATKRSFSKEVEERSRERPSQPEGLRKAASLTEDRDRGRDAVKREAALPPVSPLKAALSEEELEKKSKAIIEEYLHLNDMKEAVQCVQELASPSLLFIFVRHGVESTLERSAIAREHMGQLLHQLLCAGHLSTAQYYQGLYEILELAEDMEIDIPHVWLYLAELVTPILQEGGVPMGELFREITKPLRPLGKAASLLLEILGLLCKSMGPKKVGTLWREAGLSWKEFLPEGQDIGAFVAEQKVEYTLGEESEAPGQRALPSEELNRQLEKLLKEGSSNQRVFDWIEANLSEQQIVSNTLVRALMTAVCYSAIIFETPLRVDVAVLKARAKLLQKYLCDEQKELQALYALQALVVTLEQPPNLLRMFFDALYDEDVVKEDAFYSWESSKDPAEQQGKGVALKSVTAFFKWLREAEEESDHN

Question: Which inhibition does the source give for `CCC(=NCCc1ccccc1)c1c(O)n(C2CCCCC2)c(=O)[nH]c1=O` here?
Answer: -4.4%

Question: Which inhibition does the source give for `CC1(C)Cc2c(C#N)c(N3CCNCC3)nc(-c3ccco3)c2CS1` here?
Answer: -1.83%

Question: `CC(=NCC1CCCO1)c1c(O)n(-c2ccccc2)c(=O)[nH]c1=O` (stereo not given) was tested. Which inhibition did it give?
Answer: 58.1% (active)

Question: `Cc1ccc(-n2c(O)c(C=NCC3CCCO3)c(=O)[nH]c2=O)c(C)c1` (stereo not given) was tested. Which inhibition did it give?
Answer: -0.86%

Question: With `COc1ccc(NC(=O)N2CCC3(CC2)OCCO3)c(OC)c1` as the compound, how does the inhibition read?
Answer: 1.55%
